# Measurements reported in the supplement of paper PMC9177965.
# Where “and” joins values, the source holds several entries; their conditions need not be identical. Equal entries are not always repeated.
# System: HT29 sg-Ctrl (RNF43 wildtype)
# Assay: cell viability activity relative to DMSO (negative = inhibition); higher = more viable cells (less growth inhibition)
# Conditions: 5 µM; 96 h
# Protocol: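 Broad Repurposing Library primary screen at a single dose of 5 uM. HT29 sg-Ctrl and HT29 RNF43 G659fs CRISPR-edited isogenic cells were seeded at 2500 cells/well in 384-well plates in duplicate and treated for 96 h. Viability was read by CellTiter-Glo and reported as % activity relative to DMSO, with MG132 as the positive control (negative = growth inhibition).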
row,SMILES,cell viability activity
1,CNC(=O)c1ccccc1Nc1cc(Nc2ccc(N3CCOCC3)cc2OC)ncc1C(F)(F)F,-60%
2,COCCN1CCN(Cc2ccc(-c3n[nH]c4c3C(=O)c3c(NC(=O)NN5CCOCC5)cccc3-4)cc2)CC1,-79.4%
3,CN(C)C(=O)CCSC(SCCC(=O)O)c1cccc(/C=C/c2ccc3ccc(Cl)cc3n2)c1 (stereo not drawn),5.04%
4,COc1c(OCCCN2CCOCC2)ccc2c3n(c(=NC(=O)c4cnc(N)nc4)nc12)CCN3,-46.8%
5,N[C@@H](Cn1ccc(=O)n(Cc2ccccc2C(=O)O)c1=O)C(=O)O,-34.1%
6,N=C(NCCCCCCNC(=N)NC(=N)Nc1ccc(Cl)cc1)NC(=N)Nc1ccc(Cl)cc1,-24.9%
7,CCCC1(CCC)CCC2(CCN(CCCN(CC)CC)C2)CC1,-95.6%
8,COc1ccccc1S(=O)(=O)Nc1ccc2c(c1)CN(C)C(=O)N2,-63.5%
9,Cc1ccc(/C=C2\CNC/C(=C\c3ccc(C)cc3)C2=O)cc1,-92.7%
10,c1ccc(CNc2nc(NCc3ccccc3)c3ccccc3n2)cc1,-41%
11,Cc1ccc(C)c(OCCCC(C)(C)C(=O)O)c1,-39.7%
12,CCN(CC)CCOCCOC(=O)C(CC)(CC)c1ccccc1,-61.1%
13,OC1(c2ccc(Cl)c(C(F)(F)F)c2)CCN(CCCC(c2ccc(F)cc2)c2ccc(F)cc2)CC1,-60.6%
14,CN(C)CCOc1ccc(-c2nc(-c3ccncc3)c(-c3ccc4c(c3)CC/C4=N\O)[nH]2)cc1,-45.8%
15,NS(=O)(=O)C#Cc1ccccc1,-72.2%
16,O=C(NC1CCNCC1)c1n[nH]cc1NC(=O)c1c(Cl)cccc1Cl,-83.8%
17,OCc1ccc(-c2ccc(-c3ccc(CO)s3)o2)s1,-42.8%
18,CC(C)Oc1ccc(C(=O)N[C@H](CNC(=O)CN(C)C)Cc2ccc(-c3cn4cccc([C@H](C)O)c4n3)cc2)cc1Cl,-59.4%
19,CC(C)c1cc(C(C)C)c(-c2csc(N(CCN(C)C)Cc3cccnc3)n2)c(C(C)C)c1,-63.4%

row,SMILES,cell viability activity
1,Cc1ccc(C(=O)Nc2cccc(C(F)(F)F)c2)cc1Nc1nc(-c2cccnc2)nc2c1cnn2C,-24.4%
2,CC(C)(C)c1ccc(-c2nc3ccccc3[nH]2)cc1,-67.1%
3,CCOC(=O)CCNc1cc(N2CCc3ccccc3CC2)nc(-c2ccccn2)n1,-27.5%
4,O=C(c1cccc(Cl)c1F)N1CCN(Cc2cccc(Nc3nccs3)n2)CC1,-25.6%
5,CCCCCCCCCCCCCCCC[N+](C)(C)C,-74.2%
6,COc1cc2ncnc(Sc3nnc(C)s3)c2cc1OC,14.6%
7,Cc1[nH]nc2ccc(-c3cncc(OC[C@@H](N)Cc4ccccc4)c3)cc12,-90.7%
8,CC(C)/N=c1\cc2n(-c3ccc(Cl)cc3)c3ccccc3nc-2cc1Nc1ccc(Cl)cc1,-75.7%
9,CC(CN1c2ccccc2Sc2ccccc21)N(C)C (stereo not drawn),-3.76%
10,COc1cc([C@@H]2c3cc4c(cc3[C@@H](O[C@@H]3O[C@@H]5CO[C@@H](c6cccs6)O[C@H]5[C@H](O)[C@H]3O)[C@H]3COC(=O)[C@H]23)OCO4)cc(OC)c1O,-90.9% and -80.9%
11,Cc1nnc(C[C@@H]2C=C(c3ccc(Cl)cc3)c3ccccc3-n3c(C)nnc32)o1,-64.7%
12,COc1cc2nc(N3CCC(N4CCCCC4)CC3)nc(NC3CCCCCC3)c2cc1OC,-95.5%
13,COc1ccc(NC(=O)c2ccc(-c3ccc(-c4noc(C)n4)cc3C)cc2)cc1N1CCN(C)CC1,-57.8%
14,O=C(Nc1nc2ccc(NC(=O)C34CC5CC(CC(C5)C3)C4)cc2s1)c1ccccc1,-29.4%
15,O=C(NOCCO)c1cc(CN2OCCCC2=O)c(F)c(F)c1Nc1ccc(I)cc1F,-75%
16,CC(C)NC[C@@H](C(=O)N1CCN(c2ncnc3c2[C@H](C)C[C@H]3O)CC1)c1ccc(Cl)cc1,-35.4%
17,Nc1nc(Nc2ccc3c(c2)CCC(N2CCCC2)CC3)nn1-c1cc2c(nn1)-c1ccccc1CCC2 (stereo not drawn),-31.9%
18,CC(C)[C@](O)(c1ccc2cc(OC(F)F)c(OC(F)F)cc2c1)c1c[nH]nn1,9.17%
19,c1cc(Nc2cc(C3CC3)[nH]n2)nc(Nc2ccc3nc[nH]c3c2)n1,-65.9%
